Experimental data published in PubChem BioAssay AID1159580 (chemical genetic matrix, 2015).
In all, about 5,500 compounds went through this assay and about 2,000 (36%) were called active. Roughly 18% stayed inconclusive and do not appear here. No stated cut-off is given here; in the data, active means normalized growth mostly below about 0.91 (no sharp cut-off); inconclusive means no clear call, values can overlap the other calls; inactive means mostly above about 0.92. The list shows a part of the results.

Test: chemical genetic growth profiling, strain panel (AID 1159580);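 further: tested at 20 µM; growth read once vehicle control cultures reached saturation at 30 °C; 1 = growth at the plate median or of vehicle wells; lower values mean less growth of the strain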
Settings: growth OD
[1] = S. cerevisiae deletion strains, locus YBR021W, strain FUR4, hits give low values
[2] = S. cerevisiae deletion strains, locus YBR229C, strain ROT2, hits give low values
[3] = S. cerevisiae deletion strains, locus YCL029C, strain bik1, hits give low values
[4] = S. cerevisiae deletion strains, locus YDL035C, strain GPR1, hits give low values
[5] = S. cerevisiae deletion strains, locus YDL074C, strain BRE1, hits give low values
[6] = S. cerevisiae deletion strains, locus YDL101C, strain DUN1, hits give low values
[7] = S. cerevisiae deletion strains, locus YDL185W, strain tfp1, hits give low values
[8] = S. cerevisiae deletion strains, locus YDL192W, strain arf1, hits give low values
[9] = S. cerevisiae deletion strains, locus YDR101C, strain arx1, hits give low values
[10] = S. cerevisiae deletion strains, locus YDR150W, strain NUM1, hits give low values
[11] = S. cerevisiae deletion strains, locus YDR162C, strain NBP2, hits give low values
[12] = S. cerevisiae deletion strains, locus YDR318W, strain mcm21, hits give low values
[13] = S. cerevisiae deletion strains, locus YDR388W, hits give low values
[14] = S. cerevisiae deletion strains, locus YDR502C, strain sam2, hits give low values
[15] = S. cerevisiae deletion strains, locus YEL061C, strain CIN8, hits give low values
[16] = S. cerevisiae deletion strains, locus YER110C, hits give low values
[17] = S. cerevisiae deletion strains, locus YER155C, strain BEM2, hits give low values
[18] = S. cerevisiae deletion strains, locus YER167W, strain BCK2, hits give low values
[19] = S. cerevisiae deletion strains, locus YGL078C, strain dbp3, hits give low values
[20] = S. cerevisiae deletion strains, locus YGL086W, strain mad1, hits give low values
[21] = S. cerevisiae deletion strains, locus YGL248W, strain PDE1, hits give low values
[22] = S. cerevisiae deletion strains, locus YGR135W, strain pre9, hits give low values
[23] = S. cerevisiae deletion strains, locus YGR252W, strain gcn5, hits give low values
[24] = S. cerevisiae deletion strains, locus YHR030C, strain SLT2, hits give low values
[25] = S. cerevisiae deletion strains, locus YHR079C, strain IRE1 (second series), hits give low values
[26] = S. cerevisiae deletion strains, locus YHR094C, strain hxt1, hits give low values
[27] = S. cerevisiae deletion strains, locus YHR129C, strain ARP1, hits give low values
[28] = S. cerevisiae deletion strains, locus YHR200W, strain rpn10, hits give low values
[29] = S. cerevisiae deletion strains, locus YIL066C, strain RNR3, hits give low values
[30] = S. cerevisiae deletion strains, locus YIL073C, strain SPO22, hits give low values
[31] = S. cerevisiae deletion strains, locus YIL125W, strain kgd1, hits give low values
[32] = S. cerevisiae deletion strains, locus YIR030C, strain dcg1, hits give low values
[33] = S. cerevisiae deletion strains, locus YJL095W, strain BCK1, hits give low values
[34] = S. cerevisiae deletion strains, locus YJL134W, strain LCB3, hits give low values
[35] = S. cerevisiae deletion strains, locus YJL168C, strain set2, hits give low values
[36] = S. cerevisiae deletion strains, locus YJL187C, strain SWE1 (second series), hits give low values
[37] = S. cerevisiae deletion strains, locus YJR043C, strain POL32, hits give low values
[38] = S. cerevisiae deletion strains, locus YKL009W, strain mrt4, hits give low values
[39] = S. cerevisiae deletion strains, locus YKL068W, hits give low values
[40] = S. cerevisiae deletion strains, locus YKL085W, strain MDH1 (second series), hits give low values
[41] = S. cerevisiae deletion strains, locus YKL085W, strain MDH1, hits give low values
[42] = S. cerevisiae deletion strains, locus YKL190W, strain CNB1, hits give low values
[43] = S. cerevisiae deletion strains, locus YKR001C, strain vps1, hits give low values
[44] = S. cerevisiae deletion strains, locus YLR039C, strain RIC1, hits give low values
[45] = S. cerevisiae deletion strains, locus YLR058C, strain SHM2, hits give low values
[46] = S. cerevisiae deletion strains, locus YLR102C, strain apc9, hits give low values
[47] = S. cerevisiae deletion strains, locus YLR268W, strain sec22, hits give low values
[48] = S. cerevisiae deletion strains, locus YLR330W, strain CHS5, hits give low values
[49] = S. cerevisiae deletion strains, locus YLR371W, strain rom2, hits give low values
[50] = S. cerevisiae deletion strains, locus YLR418C, strain cdc73, hits give low values
[51] = S. cerevisiae deletion strains, locus YML016C, strain PPZ1, hits give low values
[52] = S. cerevisiae deletion strains, locus YML032C, strain rad52, hits give low values
[53] = S. cerevisiae deletion strains, locus YML124C, strain tub3, hits give low values
[54] = S. cerevisiae deletion strains, locus YMR078C, strain ctf18, hits give low values
[55] = S. cerevisiae deletion strains, locus YMR223W, strain ubp8, hits give low values
[56] = S. cerevisiae deletion strains, locus YMR263W, strain SAP30, hits give low values
[57] = S. cerevisiae deletion strains, locus YMR307W, strain GAS1, hits give low values
[58] = S. cerevisiae deletion strains, locus YNL067W, strain RPL9B, hits give low values
[59] = S. cerevisiae deletion strains, locus YNL153C, strain GIM3, hits give low values
[60] = S. cerevisiae deletion strains, locus YNL233W, strain BNI4, hits give low values
[61] = S. cerevisiae deletion strains, locus YNL250W, strain rad50, hits give low values
[62] = S. cerevisiae deletion strains, locus YNL271C, strain bni1, hits give low values
[63] = S. cerevisiae deletion strains, locus YNL298W, strain CLA4, hits give low values
[64] = S. cerevisiae deletion strains, locus YNL307C, strain MCK1, hits give low values
[65] = S. cerevisiae deletion strains, locus YNR052C, strain pop2, hits give low values
[66] = S. cerevisiae deletion strains, locus YOL012C, strain htz1
[67] = S. cerevisiae deletion strains, locus YOL147C, strain pex11, hits give low values
[68] = S. cerevisiae deletion strains, locus YOR061W, strain CKA2, hits give low values
[69] = S. cerevisiae deletion strains, locus YOR069W, strain VPS5, hits give low values
[70] = S. cerevisiae deletion strains, locus YOR136W, strain idh2, hits give low values
[71] = S. cerevisiae deletion strains, locus YOR144C, strain elg1, hits give low values
[72] = S. cerevisiae deletion strains, locus YOR184W, strain ser1, hits give low values
[73] = S. cerevisiae deletion strains, locus YOR316C, strain cot1, hits give low values
[74] = S. cerevisiae deletion strains, locus YPR119W, strain clb2, hits give low values
[75] = S. cerevisiae deletion strains, locus YPR141C, strain kar3, hits give low values
[76] = S. cerevisiae deletion strains, locus YPR163C, strain tif3, hits give low values
[77] = S. cerevisiae deletion strains, locus YPR167C, strain met16, hits give low values
[78] = S. cerevisiae deletion strains, strain wtn01, hits give low values
[79] = S. cerevisiae strains, strain wild type, hits give low values

Measured: normalized growth

CC(=O)O[C@H]1CC[C@]2(C)C3CC[C@@]4(C)C(CC5O[C@@]6(CCC(C)CO6)[C@@H](C)C54)C3CC[C@H]2C1 (stereo not given in full)
inactive: S. cerevisiae deletion strains, locus YAL013W, strain DEP1, hits give low values 0.995 | [1] 1 | [2] 0.986 | [3] 0.98 | [4] 1.02 | [5] 1.01 | [6] 0.98 | S. cerevisiae deletion strains, locus YDL134C, strain PPH21, hits give low values 0.988 | [7] 0.972 | [8] 0.987 | [9] 0.983 | [10] 1 | [11] 1.02 | [12] 0.975 | [13] 0.973 | [14] 0.974 | [15] 0.997 | [16] 0.976 | [17] 0.984 | [18] 0.995 | [19] 0.971 | [20] 0.988 | [21] 0.984 | [22] 0.948 | [23] 0.92 | [24] 0.978 | [25] 0.977 | [26] 0.969 | [27] 0.991 | [28] 0.973 | [29] 0.993 | [30] 0.985 | [31] 0.982 | [32] 0.975 | [33] 0.977 | [34] 0.987 | [35] 0.979 | [36] 0.977 | [37] 1.02 | S. cerevisiae deletion strains, locus YJR075W, strain HOC1, hits give low values 0.983 | [38] 1.04 | [39] 0.979 | [40] 1.01 | [41] 1.01 | [42] 0.999 | [43] 0.971 | [44] 1.07 | [45] 0.989 | [46] 0.979 | [47] 0.987 | [48] 0.986 | [49] 0.991 | [50] 0.976 | [51] 0.989 | [52] 0.977 | [53] 0.994 | [54] 0.969 | [55] 0.969 | [56] 0.991 | [57] 1.09 | [58] 0.983 | [59] 0.977 | [60] 1.01 | [61] 0.965 | [62] 0.982 | [63] 0.971 | [64] 0.982 | [65] 0.953 | S. cerevisiae deletion strains, locus YOL006C, strain TOP1, hits give low values 1.06 | [66] 1.12 | [67] 0.98 | [68] 1 | [69] 0.98 | [70] 0.968 | [71] 0.972 | [72] 1.02 | [73] 0.977 | [74] 0.968 | [75] 0.974 | [76] 0.977 | [77] 0.979 | [78] 1 | [79] 1.02

CC(=O)OCC(=O)[C@@]1(O)CCC2C3CC[C@@H]4C[C@H](OC(C)=O)CC[C@]4(C)C3C(=O)C[C@@]21C (stereo not given in full)
inactive: [1] 0.972 | [2] 0.997 | [3] 1.03 | [4] 0.989 | [5] 0.993 | [6] 1.01 | [7] 1.02 | [8] 1.01 | [9] 1.01 | [10] 0.994 | [11] 0.987 | [12] 1 | [13] 1.01 | [14] 1 | [15] 0.971 | [16] 1.01 | [17] 0.994 | [18] 0.961 | [19] 1 | [20] 1.01 | [21] 1.01 | [22] 1 | [23] 0.991 | [24] 1 | [25] 1.01 | [26] 1.01 | [27] 0.996 | [28] 1.02 | [29] 1 | [30] 1.05 | [31] 1 | [32] 0.999 | [33] 1 | [34] 1 | [35] 1.01 | [36] 0.999 | [37] 0.995 | [38] 0.988 | [39] 1.01 | [40] 1.01 | [41] 1.01 | [42] 0.997 | [43] 1.01 | [44] 1.02 | [45] 0.993 | [46] 1.01 | S. cerevisiae deletion strains, locus YLR262C, strain YPT6, hits give low values 1.03 | [47] 1.03 | [48] 1 | S. cerevisiae deletion strains, locus YLR342W, strain FKS1 (second series), hits give low values 1.01 | [49] 1 | [50] 1.01 | [51] 1.01 | [52] 1 | [53] 1.01 | [54] 1.02 | [55] 1.02 | [56] 0.995 | [57] 0.99 | [58] 1 | [59] 1 | [60] 0.995 | [61] 1.02 | [62] 1.01 | [63] 1.01 | [64] 1.02 | S. cerevisiae deletion strains, locus YNL322C, strain KRE1, hits give low values 0.998 | [65] 1.01 | [66] 1 | [67] 1.01 | [68] 1.01 | [69] 0.996 | [70] 1.02 | [71] 1.02 | [72] 1.01 | [73] 1.01 | [74] 1 | [75] 1.02 | [76] 1.02 | [77] 1.02 | [78] 1.02 | [79] 0.986
